54 compounds from paper PMC4336329 (PLoS ONE, 2015) can be followed below.

Each structure is given as a SMILES string. In all, about 310,000 compounds went through this assay and about 14,000 (4.5%) showed an effect of 50% or more. Effects have a minus sign here. For the sample, strong results were picked, then their nearest neighbours and some compounds at random.
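Further: peak tail current of the secondary pulse compared with the same well before compound.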

The target in the experiment is human ether-à-go-go-related gene (hERG) potassium channel (human, UniProt Q12809). The experiment can be described thus: primary screen, population patch clamp on CHO cells stably expressing hERG; higher = less effect of the substance.
Sequence of human ether-à-go-go-related gene (hERG) potassium channel (Q12809 whole entry, looked up): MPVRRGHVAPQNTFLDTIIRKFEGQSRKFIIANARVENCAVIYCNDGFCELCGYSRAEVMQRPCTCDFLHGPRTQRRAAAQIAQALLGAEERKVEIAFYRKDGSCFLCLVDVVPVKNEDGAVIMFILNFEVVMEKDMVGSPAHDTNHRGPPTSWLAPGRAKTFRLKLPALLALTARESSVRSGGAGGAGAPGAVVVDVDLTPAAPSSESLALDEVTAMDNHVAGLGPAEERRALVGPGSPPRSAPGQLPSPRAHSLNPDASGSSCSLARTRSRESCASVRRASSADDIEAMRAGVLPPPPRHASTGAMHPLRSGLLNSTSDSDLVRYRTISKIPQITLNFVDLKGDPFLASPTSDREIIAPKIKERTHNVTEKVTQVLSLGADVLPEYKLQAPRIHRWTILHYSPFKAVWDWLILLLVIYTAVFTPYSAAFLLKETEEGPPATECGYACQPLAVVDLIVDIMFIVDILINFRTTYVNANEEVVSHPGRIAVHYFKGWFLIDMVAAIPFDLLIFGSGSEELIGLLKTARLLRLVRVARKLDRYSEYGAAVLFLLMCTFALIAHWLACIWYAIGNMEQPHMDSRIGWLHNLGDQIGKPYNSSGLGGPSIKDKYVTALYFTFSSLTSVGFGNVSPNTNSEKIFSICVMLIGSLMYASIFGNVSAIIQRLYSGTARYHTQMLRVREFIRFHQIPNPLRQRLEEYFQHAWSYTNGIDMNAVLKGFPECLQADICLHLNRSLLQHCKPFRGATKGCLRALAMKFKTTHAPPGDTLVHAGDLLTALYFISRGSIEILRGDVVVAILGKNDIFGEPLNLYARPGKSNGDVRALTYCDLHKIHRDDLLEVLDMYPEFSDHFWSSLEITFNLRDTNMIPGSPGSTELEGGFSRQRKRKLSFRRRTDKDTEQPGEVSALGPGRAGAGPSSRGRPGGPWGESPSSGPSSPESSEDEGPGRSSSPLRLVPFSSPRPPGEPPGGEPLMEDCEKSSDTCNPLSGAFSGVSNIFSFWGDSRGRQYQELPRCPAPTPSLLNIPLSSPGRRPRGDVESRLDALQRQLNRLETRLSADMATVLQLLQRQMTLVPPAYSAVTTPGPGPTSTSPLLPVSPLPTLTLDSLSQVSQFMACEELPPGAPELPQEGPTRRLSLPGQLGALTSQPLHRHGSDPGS
For the compound `Cc1[nH]n(-c2ccccc2)c(=O)c1N=Nc1ccccc1C(=O)O`, the “hERG current change (%, negative = inhibition) at 10uM” value is 1.85%. For the compound `O=C(CCN1C(=O)c2ccccc2C1=O)N1CCN(Cc2ccc(Cl)cc2Cl)CC1`, the “hERG current change (%, negative = inhibition) at 10uM” value was -53.4%. The result for `CCN(CC)CCn1c(=S)[nH]c2ccccc2c1=O` reads -25.6%. The result for `COc1ccc(CN2CCN(Cc3ccc(C(F)(F)F)cc3)CC2)c(OC)c1.O=C(O)C(=O)O` reads -74.1%; that for `Cn1nnnc1SCC(=O)Nc1nn(-c2ccccc2)nc1C(N)=O`, -13.8%; that for `CC(C)N(C(=O)CSc1nnc(CSc2ncccn2)n1C)C(C)C`, 32.8%. The result for `COc1ccc(OC)c(NC(=O)CSc2nnc(CNC(=O)COc3ccc(Cl)cc3)o2)c1` reads -60.1%; that for `Cc1cccc2c1NC(C)CC2C.Cl` (stereo not drawn), 8.01%.

On to `O=C(NCC1CCC(C(=O)O)CC1)OCc1ccccc1` (stereo not drawn), for which the “hERG current change (%, negative = inhibition) at 10uM” value is reported as 3.13%. For the compound `CCCCN1C(=O)C(NC(=O)C2CC2)(C(F)(F)F)C2=C1CC(C)(C)CC2=O` (stereo not drawn), the “hERG current change (%, negative = inhibition) at 10uM” value is listed as 10.9%. In the case of `COC(=O)c1ccc(CC(=O)c2c(C)cc(O)cc2O)o1`, the “hERG current change (%, negative = inhibition) at 10uM” value is reported as 0.801%.

On to `CCc1ccccc1NC(=S)N(CCN(C)C)Cc1cccs1`, for which the “hERG current change (%, negative = inhibition) at 10uM” value was -22.4%. Next, `CCOc1cccc(CN2CCCC(N3CCN(c4cccc(Cl)c4)CC3)C2)c1O` (stereo not drawn): -58.7%; `COc1cc(/C=C/c2cc[n+](C)cc2)ccc1OCC(=O)Nc1ccc(Cl)c(Cl)c1.[I-]`: -5.84%; `Br.CCN(CC)CCn1c(=N)n(CCOc2ccccc2)c2ccccc21`: -53.6%. Next, `COc1ccc(S(=O)(=O)N(CC(N)=O)C2CCCCC2)cc1Cl`: 4.39%. The result for `Cc1c(C(=O)NN2CCOCC2)oc2c1ccc1ccccc12` reads 2.24%; that for `COC(=O)C1=C(N)Oc2cc(C)n(CCc3ccccc3)c(=O)c2C1c1cccnc1` (stereo not drawn), -25.9%. Regarding `CCN1CCN(S(=O)(=O)c2ccc3c(c2)NC(=O)CS3)CC1`, the “hERG current change (%, negative = inhibition) at 10uM” value is listed as 19.9%. The result for `O=C(NCc1ccccc1Cl)c1cccc(NC(=O)c2ccccc2)c1` reads -8.78%; that for `CC1CCN(C(=O)COC(=O)CCc2c[nH]c3ccccc23)CC1`, 9.1%.

`CCN1CCN(CC(O)COc2ccc3c(C)cc(=O)oc3c2)CC1.Cl` (stereo not drawn): the “hERG current change (%, negative = inhibition) at 10uM” value came out at -0.83%. As for `Cc1ccccc1OCC(O)Cn1c2ccccc2c2ccccc21` (stereo not drawn), the “hERG current change (%, negative = inhibition) at 10uM” value stood at 2.67%. For `Cc1cc(C)c2oc(=O)cc(CN3CCN(Cc4ccccc4)CC3)c2c1`, the “hERG current change (%, negative = inhibition) at 10uM” value is -33.2%. Take `COC(=O)C1=CO[C@@H](C)[C@@H]2CN(CCc3c[nH]c4ccccc34)CC[C@H]12`: the “hERG current change (%, negative = inhibition) at 10uM” value was -57%. Next, `Clc1ccc(-n2ncc3c(NCCCn4ccnc4)ncnc32)cc1`: -26.1%. In the case of `COc1ccccc1C(=O)Oc1cc(N)n(S(=O)(=O)c2ccc(C)cc2)n1`, the “hERG current change (%, negative = inhibition) at 10uM” value came to -7.77%. Next, `CC(C)c1cc(C(=O)N/N=C/c2cccnc2)cs1`: -31.9%; `Cc1[nH]c(C)c(S(=O)(=O)N2CCN(c3cccc(C(F)(F)F)c3)CC2)c1C(=O)N1CCCCC1`: -1.72%; `CCN(CC)CCN(C(=O)c1ccc(N2C(=O)CCC2=O)cc1)c1nc2cc3c(cc2s1)OCO3.Cl`: -44.6%. In the case of `COc1ccc(C(CNC(=O)COc2ccccc2OC)N2CCCCC2)cc1` (stereo not drawn), the “hERG current change (%, negative = inhibition) at 10uM” value came out at -19.5%. On to `O=C(Cn1ncc2c([nH]c3ccccc32)c1=O)NCCc1ccccc1`, for which the “hERG current change (%, negative = inhibition) at 10uM” value is 3.06%. The result for `CCCn1c(NCc2cccs2)nc2ccccc21` reads -29.3%; that for `CCOc1ccccc1C(=O)NC1CCN(CC(=O)Nc2cc(OC)ccc2OC)CC1`, -77.2%; that for `Cc1cnc(NC(=O)CSc2nnc(Cc3ccccc3)n2C)s1`, -12.1%. Next, `O=C(c1ccco1)N1CCN(S(=O)(=O)/C=C/c2ccccc2)CC1`: -38.3%; `O=C1S/C(=C\c2ccc(Cl)cc2)C(=O)N1CCn1cnnn1`: -0.978%. Next, `O=C(NC1CCN(Cc2ccccc2)C1)c1cc(COc2ccc(F)cc2F)on1` (stereo not drawn): -64.2%.

Take `CCOC(=O)N1CCC(NC(=O)c2cccc3c2C(=O)N(c2ccc(OC)cc2)C3)CC1`: the “hERG current change (%, negative = inhibition) at 10uM” value is recorded as -58.3%. `O=C(NCCc1ccccc1)C1CCCN(c2ncnc3c2nc2n3CCCCC2)C1` (stereo not drawn): the “hERG current change (%, negative = inhibition) at 10uM” value is -59.9%. The result for `Cc1ccc(CN(C)Cc2cc(=O)oc3cc(C)c(Cl)cc23)cc1` reads 14.9%. On to `NC(=O)c1cc(N2C(=O)C=CC2=O)ccc1Cl`, for which the “hERG current change (%, negative = inhibition) at 10uM” value is recorded as 1.79%. Take `Cc1c(Cl)ccc2c(C(=O)O)cc(-c3ccccc3)nc12`: the “hERG current change (%, negative = inhibition) at 10uM” value was -1.96%. The result for `O=C(COc1ccccc1)Nc1ccc([N+](=O)[O-])cc1` reads 1.57%; that for `NCCCC[C@H]1NC(=O)[C@H](CCC(=O)O)NC(=O)c2cc([N+](=O)[O-])cc(I)c2OCC[C@@H](C(N)=O)NC1=O`, 26.6%; that for `O=C1CCCN1CC(O)CS(=O)(=O)c1ccc(Cl)cc1` (stereo not drawn), 16.7%. Next, `Cc1ccc(S(=O)(=O)N2CCN(CC(=O)N(CC(C)C)c3c(N)n(CC(C)C)c(=O)[nH]c3=O)CC2)c(C)c1`: 12.7%; `Cc1nc2ccc([N+](=O)[O-])cc2[nH]1`: 7.21%. On to `COc1cc2c(cc1OC)-c1cc(NC3CC3)nc(=O)n1CC2`, for which the “hERG current change (%, negative = inhibition) at 10uM” value is listed as -24.8%. Take `O=C(NCc1ccc(F)cc1)c1ccc2c(=O)n3c(nc2c1)CCCCC3`: the “hERG current change (%, negative = inhibition) at 10uM” value is given as -36.7%. On to `CNC(=O)c1c(NC(=O)CCS(=O)(=O)c2ccccc2)sc(C)c1C`, for which the “hERG current change (%, negative = inhibition) at 10uM” value is reported as 0.0126%.

Consider `CCCC1=Nc2cc(C(=O)NCCN3CCOCC3)ccc2Sc2ccc(C)cc21`, for which the “hERG current change (%, negative = inhibition) at 10uM” value is listed as -34.3%. Turning to `Cc1ccccc1CCN1CCCC(CN(C)C(=O)c2ccc3ncccc3c2)C1` (stereo not drawn), the “hERG current change (%, negative = inhibition) at 10uM” value is on record as -30.3%. Turning to `Cc1cc(S(=O)(=O)Nc2cccc(C(=O)O)c2)c(C)c(S(=O)(=O)c2ccc(Cl)cc2)c1`, the “hERG current change (%, negative = inhibition) at 10uM” value is given as 18.8%.
